Screening data as filed in PubChem BioAssay.
Hits are enriched below; roughly 3.1% of the tested compounds scored in any of these assays.
Mcl1-Noxa inh – Mcl-1/Noxa interaction inhibition. Q07820. 220,000 compounds, 1.5% hits. TR-FRET Mcl-1/Noxa peptide binding, 2 h. inhibition, % at 21.7 µM;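 active = compounds that cut the protein-peptide binding signal by more than 50% relative to plate controls in a single-dose test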;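 also: His-tagged Mcl-1 with rhodamine Noxa BH3 peptide and terbium anti-His antibody; 0% = Mcl-1 plus Noxa peptide wells and 100% = peptide-only wells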
Target sequence (Q07820 whole entry, looked up): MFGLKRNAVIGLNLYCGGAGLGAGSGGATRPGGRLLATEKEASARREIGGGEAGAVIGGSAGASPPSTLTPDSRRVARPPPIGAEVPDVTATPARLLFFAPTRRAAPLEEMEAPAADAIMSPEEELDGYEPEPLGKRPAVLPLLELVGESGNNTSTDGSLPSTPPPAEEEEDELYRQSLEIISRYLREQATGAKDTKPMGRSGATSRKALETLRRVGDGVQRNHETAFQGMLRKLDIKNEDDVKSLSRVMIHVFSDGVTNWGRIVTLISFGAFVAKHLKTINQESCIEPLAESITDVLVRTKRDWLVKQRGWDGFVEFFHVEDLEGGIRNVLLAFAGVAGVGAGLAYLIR
Mcl1 Bid PPI – disrupts binding of human Mcl-1 to Bid peptide | TR-FRET Mcl-1/Bid-Dy647 peptide binding, 1536-well | AID 1021 | 220,000 compounds, 0.97% hits | Q07820 | inhibition, % at 21.7 µM;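 active = compounds that cut the binding signal by more than half at the single screening dose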;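 also: His-tagged Mcl-1 with europium anti-His antibody binding Bid BH3 peptide; 0% = Mcl-1 plus peptide wells and 100% = peptide-only wells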
p47phox inh – blocks human p47phox regulatory protein of NADPH oxidases; p47phox/p22phox peptide binding, fluorescence polarization, 2 h; inhibition, % at 24.7 µM; 220,000 compounds, 0.53% hits; P14598;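 active = inhibition above about 30%, limit read from the data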;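 also: 0% = p47phox with labelled peptide and 100% = labelled peptide alone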
14-3-3 Bad PPI – disrupts binding of bovine 14-3-3 zeta to phospho-Bad peptide. P63103. 220,000 compounds, 0.71% hits. inhibition, % at 21.7 µM. TR-FRET 14-3-3zeta/Dy647-pBad peptide displacement, 1 h;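 active = inhibition above about 70%, limit read from the data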;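 also: 0% = full 14-3-3 plus peptide FRET controls and 100% = background without 14-3-3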
Bim-Mcl-1 – human Bim-Mcl-1 interaction inhibition; Q07820; Bead-based flow cytometry, Bim peptide-Mcl-1 binding; inhibition, % at 10 µM; 190,000 compounds, 0.1% hits; in the data active = inhibition above about 40%;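 also: 0% = no compound tracer wells and 100% = peptide blocker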
Starred values were filed as active, the others as inactive; nt = no result shown; ! = repeats disagree; [ ] = another dose, or the depositor's remark.

SMILES	Mcl1-Noxa inh	Mcl1 Bid PPI	p47phox inh	14-3-3 Bad PPI	Bim-Mcl-1
O=C(COC(=O)Cc1ccc(S(=O)(=O)N2CCOCC2)s1)NCc1ccc(Cl)cc1	30	-26	-13	3	-4
COc1cc(/C=C(\NC(C)=O)C(=O)O)cc(OC)c1OC	13	-1	-2	-6	nt
CC(C)Nc1ccc(Nc2ccnc3cc4ccccc4cc23)cc1	68*	-33	12	-1	nt
CCN(C(=S)Nc1ccc(C(C)=O)cc1)C1CCCCC1	-3	-37	-12	-7	-6
CCCN1CCc2c(sc(NC(=S)NC(=O)c3ccccc3)c2C#N)C1	38	-13	-16	90*	-5
O=C(NNc1c2ccccc2nc2ccccc12)c1cccc(O)c1	46	-39	-25	-17	-10
Cc1ccc(C(=O)NCCCn2ccnc2)o1	42	62*	-5	0	-2
Cc1ccc(-c2n[nH]c(=S)n2/N=C/c2c(C)[nH]n(-c3ccccc3)c2=O)cc1	43	-29	1	-32	0
NS(=O)(=O)c1ccc(N/C=C\C(=O)c2ccc3ccccc3c2)cc1	31	54*	-16	48	-2
CCN(CC)CCNC(=O)c1c(O)c2cc(OC)c(OC)cc2[nH]c1=O	37	2	-2	4	-1
COc1ccc(C(=O)OC(C)CN2CCN(C)CC2)cc1OC (stereo not drawn)	17	42	-3	89*	-1
COc1cc(C(=O)Nc2ccc(N(C)C)cc2)cc(OC)c1OC	78*	-100	-13	1	2
CCCCn1c(SCC(=O)NC(=O)NCc2ccco2)nc2cc(S(N)(=O)=O)ccc21	63*	-2	-6	8	-2
COc1ccccc1NC(=O)CSc1ccc2nnc(-c3ccc(C)cc3)n2n1	12	1	35*	-1	-1
Nc1nnc(CC(=O)N/N=C/c2cc([N+](=O)[O-])cc(Br)c2O)s1	56*	-56	3	8	1
O=S(=O)(Nc1ccc(Cl)cc1)c1ccc2c(c1)CCO2	3	16	-15	98*	nt
Clc1ccc(Sc2oc(/C=N/n3cnnc3)cc2Br)cc1	27	25	-14	29	-1
CCN(C(=O)CSc1nnnn1-c1ccccc1)C1CCS(=O)(=O)C1 (stereo not drawn)	-6	-22	-7	-2	-2
O=C(CNc1ccccc1)NNC1=NCCC1	13	-13	-6	89*	-5
C/C=C(/C)C(=O)Nc1cccc(C2=NOC3(C2)C[C@@H](C(N)=O)N(C(=O)CC(c2ccccc2)c2ccccc2)C3)c1 (stereo partly drawn)	11	-15	-22	-4	nt
CCOc1cc(/C=C2\SC(=O)N=C2N)ccc1O	52*	-49	-36	-11	8
Cc1cccc(N=Cc2[nH]c3ccc(Br)c(Cl)c3c2O)c1	62*	24	-30	49	-3
COc1ccc(S(=O)(=O)Nc2nc3c(s2)CCCC3)cc1	1	-22	6	-4	0
O=C(/C=C/c1ccc2c(c1)OCO2)Nc1ccc(Cl)cn1	17	63*	10	27	-2
COc1ccc(-c2nn(-c3ccccc3)cc2C(=O)N/N=C/c2ccc([N+](=O)[O-])o2)cc1	52*	21	7	-8	0
SMILES	Mcl1-Noxa inh	Mcl1 Bid PPI	p47phox inh	14-3-3 Bad PPI	Bim-Mcl-1
CCC(c1nnnn1C(C)(C)C)N1CCN(C2CCCC2)CC1 (stereo not drawn)	0	-24	-3	-7	0
CC(=O)Nc1ccc(N=Cc2c(O)c(C(=O)Nc3ccccc3)cc3ccccc23)cc1	84*	71*	-229	49	-2
O=C(O)c1sc2cc(C(F)(F)F)cnc2c1-c1cccs1	14	-2	-8	-1	0
C#CCOCCOCCOCCNc1nc(N2CCN(C(=O)[C@H](CCCCN)n3cc(C(N)COC(=O)C(F)(F)F)nn3)CC2)nc(N2CCN(C(=O)[C@H](CCCCN)n3cc(C(N)CC(C)C)nn3)CC2)n1 (stereo partly drawn)	-19	-38	34*	5	nt
CCOC(=O)c1sc2ncnc(NCc3ccco3)c2c1C	23	-13	-12	-13	-3
[O-][n+]1c2c(c3c4non(O)c4ccc31)CCCC2	41	-34	-11	-7	3
N#C/C(=C\C=C\c1ccccc1)C(=O)NCc1cccnc1	0	-9	-14	-4	-5
Cc1ccc(C(=O)N[C@H](C(=O)OCc2cc(=O)n3c(n2)sc2ccccc23)C(C)C)cc1	58*	-9	-13	-3	-3
Nc1ccc(-c2nc3cc([N+](=O)[O-])ccc3o2)cc1	80*	13	-5	0	nt
